The supplement of paper PMC10338343
± gives the standard deviation. Over roughly 8,200 sequences, “pre-steady-state target cleavage rate” has its median near 0.024; the highest 2% begin near 1.3. The sample holds the highest values, similar sequences and a random draw of the others, so the mix is not that of the screen.

Tested on: MIWI (PIWIL1) piRISC loaded with L1MC piRNA (30 nt)
Experiment: pre-steady-state target cleavage rate (min^-1); MIWI and MILI are mouse PIWI proteins and EfPiwi is from a freshwater sponge; tags in brackets are library labels; higher = faster piRNA-guided slicing of the target
Conditions: guide: L1MC piRNA 5'p-UAACUAAAUACUAUGCAAGCUGUAGGUCCU
Protocol: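 Cleave-'n-Seq: a library of target RNAs (target site embedded in constant flanks, ACAGCATTCCGCGTTAGTGATATCCG... 5' flank; DNA-blocked outside the site) at 0.1 nM was incubated with 1 nM active mouse MILI or MIWI piRISC (synthetic 5'-monophosphorylated piRNA guide) with or without 500 nM mouse GTSF1 at 33 °C for 1 min to 16 h. Uncleaved targets were sequenced and normalised to non-target controls, and the pooled three trials were fitted to a burst-and-steady-state model to give the pre-steady-state cleavage rate (min^-1; k3 is constrained to at most 1e-4). Sequence is the target site only; target names encode pairing extent (gX:gY) and contiguous / 1-mismatch / 2-mismatch / bulge geometry. Fits with R² ≤ 0 are excluded.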

[1] = auxiliary factor: 500 nM mouse GTSF1
[2] = auxiliary factor: none (no GTSF1)

Sequence | pre-steady-state target cleavage rate [1] | pre-steady-state target cleavage rate [2]
UCGACCUACAGCUUGCAAAGUAUUUAGUUA | 1.47 ± 0.056 | 0.0377 ± 0.0085
UCCUGCUACAGCUUGCAUUGUUUUUAGUUA | 0.0845 ± 0.0095 | 0.00988 ± 0.0021
UCGACCUACAGCUUGGAUAGUAUUUAGUAA | 0.859 ± 0.043 | 0.0299 ± 0.0054
UCCUGGAUCAGCUUGCAUAGUAUUAUGUAA | 0.0189 ± 0.0065 | 0.00377 ± 0.0026
UCCUGGUACAGCUUGGUUAGUAUUUAGUAA | 0.412 ± 0.079 | 0.0101 ± 0.0031
UCCUCCUACAGCUUGCAUAGUAUUUAGUUC [g2:g26:cont:t1C] | 1.09 ± 0.039 | 0.0511 ± 0.011
UGGACCAUGAGCUUGCAUAGUAUUUACAAA | 0.159 ± 0.021 | 0.00423 ± 0.0026
AGGAUCCUACAGCUUGCAUAGUAUUUAGUUA | 1.4 ± 0.068 | 0.118 ± 0.023
UCCUCCUACAGCUUGCUUAGUAUUUAGUUA | 1.28 ± 0.06 | 0.0241 ± 0.0053
AGGACCUACAGCAUGCAUACUAUUUAGUUA | 0.39 ± 0.023 | 0.0205 ± 0.0035
AGCGACCUACAGCUUGCAUAGUAUUUAGUUA | 1.37 ± 0.049 | 0.112 ± 0.019
UCCUGUUACAGCUUGCAUAGUAUUUAGUUA | 1.28 ± 0.058 | 0.0747 ± 0.013
UCCUGGAUGUGCUUGCAUGGUAUUUAGUUA | 0.209 ± 0.02 | 0.0348 ± 0.0072
UCCUGCUACAGCUUGCAUAGUAUUUUCAUA | 0.295 ± 0.055 | 
UCGACGAACAGCUUGCAUAGUAUUUAGUAA | 0.962 ± 0.062 | 0.0577 ± 0.013
UAGACCUACAGCUUGCAUAGUAUUUAGUUA | 1.31 ± 0.043 | 0.0672 ± 0.011

Sequence | pre-steady-state target cleavage rate [1] | pre-steady-state target cleavage rate [2]
UGGACCUACACCUUGCAUAGUAUUUUCAAA | 0.327 ± 0.05 | 0.00389 ± 0.0023
UCGACCUACAGCGUGCAUAGUAUUUAGUUA | 1.73 ± 0.072 | 0.0576 ± 0.0085
UCCUGGAACAGCUUGUAUAGUAUUUAGUUA | 1.37 ± 0.056 | 0.0564 ± 0.012
UCGACCUUCAGCUUGCAUAGUAUUUAGUAA | 1.05 ± 0.065 | 0.043 ± 0.011
UCCUGCUACAGGUUGCAUAGUAUUUACAAA | 0.117 ± 0.028 | 
UCCACCUACAGCUUUGCAUAGUAUUUAGUUA | 0.885 ± 0.054 | 0.0278 ± 0.0062
UGGACCUACAGCUUGCAUAGUAUUUAGUUU [g2:g29:cont:t1U] | 1.62 ± 0.082 | 0.0974 ± 0.02
UCGACCUACAGCUUGCAAAGUAUUUACAAA | 0.33 ± 0.035 | 0.00465 ± 0.002
AGGACCCACAGCUUGCAUAGUAUUUAGUUA | 1.47 ± 0.093 | 0.0682 ± 0.0093
AGGACCUACGGCUUGCAUAGUAUUUAGUUA | 1.27 ± 0.077 | 0.0872 ± 0.017
UCCUGGAUGUGCUUGCAUAGUAUAAAGUAA | 0.00523 ± 0.0043 | 
UGGUACCUACAGCUUGCAUAGUAUUUAGUUA | 0.945 ± 0.17 | 0.117 ± 0.034
UCCUGGAACAGCUUGCAUAGUAUUAUGUUA | 0.169 ± 0.023 | 0.013 ± 0.0044
UCCUGCAUACAGCUUGCAUAGUAUUUAGUUA | 1.63 ± 0.12 | 0.0686 ± 0.013
UCGACCUACAGCAUGCAUAGUAUUUAGUAA | 0.99 ± 0.072 | 0.0189 ± 0.0064
